Records with an inconclusive call do not appear. Where a call stands in place of a potency, no number is given. Unmarked numbers belong to inactive results. The source made the active and inactive calls. Calls follow the shape of the dose curve; as a rule, active = well fitted inhibition curve with a large enough effect; inconclusive = small, poorly fitted or top-dose-only effect; inactive = flat fitted curve, though single readings scatter.

Glutathione peroxidase 1 (Homo sapiens), sequence (P07203 whole entry, looked up): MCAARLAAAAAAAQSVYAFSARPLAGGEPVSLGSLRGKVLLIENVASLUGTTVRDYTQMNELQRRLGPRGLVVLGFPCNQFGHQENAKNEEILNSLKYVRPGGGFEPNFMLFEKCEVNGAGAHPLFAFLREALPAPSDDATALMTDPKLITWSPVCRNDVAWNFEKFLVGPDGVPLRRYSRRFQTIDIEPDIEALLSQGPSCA

The target of the assay is Glutathione peroxidase 1 (Homo sapiens) (UniProt P07203). In words: Primary qHTS Assay for Inhibitors of Recombinant Selenoprotein Glutathione Peroxidase 1 (GPX1) (AID 1845191). Also: nearly all actives have a fitted effect of over 65% in size. Particulars: recombinant GPX1, GR-coupled NADPH fluorescence, 15 min; series mostly up to 48.8 µM; activity, negative = inhibition: at the top concentration. The text has this:
Assay Provider: Elias S.J. Arner MD PhD.
Department of Medical Biochemistry and Biophysics
Karolinska Institutet, Solna, Stockholm, Sweden
Selenoprotein glutathione peroxidases (GPX), like the ubiquitously expressed GPX1 and the ferroptosis modulator GPX4, enact their antioxidant activities by reducing hydroperoxides using glutathione. […] GPX1 and GPX4 inhibitors have thus shown promise as anti-cancer agents. Existing inhibitors are often promiscuous, or modulate GPX activity only indirectly, so novel direct inhibitors identified through screening against GPX1 and GPX4 could be valuable. Here, we developed optimized glutathione reductase (GR)-coupled GPX assays for the biochemical high-throughput screen (HTS) of almost 12,000 compounds with known mechanisms of action. Initial hits were triaged using a GR counter-screen, assessed for isoform specificity using a separate GPX2 assay, and were assessed for general selenocysteine-targeting activity using a thioredoxin reductase (TXNRD1) assay. With this suite of assays, we identified novel GPX1/GPX2- and GPX4-specific inhibitors and can here present a validated pipeline for future discovery research for selenoprotein-targeting agents.
SEQUENCE No. (e.g., 1, 2, 3, etc.); […] (e.g., Cells, Incubation, Reagent, etc.); VALUE; DESCRIPTION.
1; Reagent 1; 3 uL; GPx1 enzyme or no enzyme control in 1536-well, black, solid Greiner assay plate.
2; Compound; 25 nL; Kalypsis pin tool (Wako USA) equipped with a 1536-well pin head.
3; Incubation; 30 min; room temperature.
4; Reagent 2; 1 uL; 10 nM GPX1, 1 mM GSH, 0.5 mM CHP, 0.5 mM NADPH, 100 nM GR, 0.01% BSA substrate
5; Detection; Fluorescence; ViewLux microplate reader, excitation 340 nm and emission 450 nm.
6; Incubation; 15 min; room temperature.
7; Detection; Fluorescence; ViewLux microplate reader, excitation 340 nm and emission 450 nm.
NOTES (numbers refer to Sequence numbers above)
1. 3 uL of 16.66 nM GPX1 and 0.016% BSA in assay buffer (50 mM Tris-HCl, 2 mM EDTA (pH 7.5), 150 mM NaCl) was added to columns 3-48 of 1536-well assay plates using a BioRAPTR Flying Reagent Dispenser (Let's Go Robotics (LGR), Carlsbad, CA). A no-enzyme control (0.01% BSA in TES assay buffer) was added to columns 1-2.
2. 25 nL of test compounds and DMSO controls were added to each well with a pin tool (Kalypsys).
3. The assay plates were incubated for 30 minutes at room temperature.
4. 1 uL of master mix (500 nM glutathione reductase (GR), 5 mM reduced glutathione (GSH), 2.5 mM NADPH in assay buffer) was added. 1 uL of cumene hydroperoxide (CHP) ([2.5 mM] in 50% EtOH) was then added within 5 minutes to initiate the reaction. Final concentrations were: 10 nM GPX1, 1 mM GSH, 0.5 mM CHP, 0.5 mM NADPH, 100 nM GR, 0.01% BSA.
5. Initial fluorescence readout (t=0) at 340/450 nm was measured using a ViewLux multimodal detector (PerkinElmer, Waltham, MA).
7. Endpoint fluorescence readout (t=15) at 340/450 nm was measured 15 min after room temperature incubation.
A general note: qHTS replaces the single test concentration by a dilution series.
In the case of `c1ccc(C2CC2)c(OCC2=NCCN2)c1`, the “activity, negative = inhibition” value is -8.84%. For the molecule `COC1(CS(=O)c2ccccc2)CCN(CCc2c[nH]c3ccc(F)cc23)CC1` (stereo not given), the result was inactive.

Consider `CC(C)=CCOc1c2occc2cc2ccc(=O)oc12`, for which the “activity, negative = inhibition” value was -16.3%. In the case of `Oc1ccccc1-c1ccccc1`, the “activity, negative = inhibition” value is -12.5%. `CN1CCN(C(=O)O[C@H]2c3nccnc3C(=O)N2c2ccc(Cl)cn2)CC1`: the outcome was inactive.

Consider `N#CC(C#N)=Cc1ccc(O)c(O)c1`, for which the “activity, negative = inhibition” value was 0.247%.

On to `C[C@]12CCC(=O)C(O)=C1CC[C@@H]1[C@@H]2CC[C@]2(C)C(=O)CC[C@@H]12`, for which the “activity, negative = inhibition” value is 3.18% [at 98.3 µM]. Consider `O=C(O)C(=O)c1cn(Cc2ccccc2)c2ccc(-c3ccc(OC(F)(F)F)cc3)cc12`, for which the result was inactive. `CC(O)(CS(=O)(=O)c1ccc(F)cc1)C(=O)Nc1ccc(C#N)c(C(F)(F)F)c1` (stereo not given): the outcome was inactive. Regarding `C[C@]12CC[C@H]3[C@@H](CCC4=CC(=O)CC[C@@H]43)[C@@H]1CC[C@@H]2OC(=O)CCc1ccccc1`, the “activity, negative = inhibition” value was -19.1%. Turning to `Cc1ncc(CNC(=O)N(CCCl)N=O)c(N)n1`, the Potency entry is “inactive”. In the case of `c1ccc2c(c1)OCC(C1=NCCN1)O2` (stereo not given), the “activity, negative = inhibition” value was -27.7%. With `CC(=O)[C@H]1CC[C@H]2[C@@H]3CC[C@H]4C[C@H](O)CC[C@]4(C)[C@H]3C(=O)C[C@]12C`, the “activity, negative = inhibition” value is 4.78%. Regarding `COc1ccc(C(=O)c2c(C)n(CCN3CCOCC3)c3ccccc23)cc1`, the outcome was inactive. Turning to `Cc1cccc(C)c1NC(=O)CN1CCCC1=O`, the Potency entry was “inactive”.

On to `Clc1ccc(CCC(Cn2ccnc2)Sc2c(Cl)cccc2Cl)cc1` (stereo not given), for which the Potency entry was “inactive”. Turning to `C=C1C[C@@H]2[C@H](CC[C@]3(C)C(=O)CC[C@@H]23)[C@@]2(C)C=CC(=O)C=C12`, the Potency entry is “inactive”. With `Cc1sc2c(c1C)C(c1ccc(Cl)cc1)=N[C@@H](CC(=O)OC(C)(C)C)c1nnc(C)n1-2`, the Potency result was “inactive”. Consider `Cn1c(CCCC(=O)O)nc2cc(N(CCCl)CCCl)ccc21`, for which the Potency entry is “inactive”. With `CC(CCc1ccccc1)NC(C)C(O)c1ccc(O)cc1` (stereo not given), the Potency entry is “inactive”. With `C[C@@H]1O[C@@H](O[C@H]2C[C@@H](O)[C@]3(CO)[C@H]4[C@H](O)C[C@]5(C)[C@@H](C6=CC(=O)OC6)CC[C@]5(O)[C@@H]4CC[C@]3(O)C2)[C@H](O)[C@H](O)[C@H]1O`, the Potency entry is “inactive”. Consider `Oc1ccc(Cl)cc1Cc1ccccc1`, for which the “activity, negative = inhibition” value was -7.71%. As for `COc1ccc2c(c1OC)CN1CCc3cc4c(cc3C1C2)OCO4` (stereo not given), the result was inactive. As for `C#CCN(C)[C@H](C)Cc1ccccc1`, the Potency result was “inactive”.

For the molecule `C=C1CC[C@@]2(O)[C@H]3Cc4ccc(O)c5c4[C@@]2(CCN3CC2CC2)[C@H]1O5`, the “activity, negative = inhibition” value is -8.44%. As for `C=CCN1CC[C@]23c4c5ccc(O)c4O[C@H]2C(=O)CC[C@@]3(O)[C@H]1C5`, the outcome was inactive. As to `O=c1[nH]c2ccccc2n1C1CCN(CCCC(c2ccc(F)cc2)c2ccc(F)cc2)CC1`, the Potency entry is “inactive”. `Oc1cccc2cccnc12`: the Potency result was “inactive”. As to `O=C1NCN(c2ccccc2)C12CCN(CC1COc3ccccc3O1)CC2` (stereo not given), the “activity, negative = inhibition” value is -11.4%. In the case of `CC[C@@H](CO)NC(=O)[C@@H]1C=C2c3cccc4[nH]cc(c34)C[C@H]2N(C)C1`, the result was inactive. Consider `CCCN1CCC[C@@H]2Cc3nc(N)ncc3C[C@H]21`, for which the “activity, negative = inhibition” value was 2.82%. Consider `O=P1(NCCCl)OCCCN1CCCl` (stereo not given), for which the Potency entry is “inactive”. On the same count and under the same terms, with `Nc1ccncc1` the entry was “inactive”; with `NCC(O)c1ccc(O)cc1` (stereo not given), “inactive”.

Turning to `CN(C)CCN(C)CCc1ccc(Cl)c(Cl)c1`, the result was inactive. On to `COC[C@@H](NC(C)=O)C(=O)NCc1ccccc1`, for which the outcome was inactive. With `COc1ccc(Cc2nccc3cc(OC)c(OC)cc23)cc1OC`, the Potency result was “inactive”. As for `CCC(COC(=O)c1cc(OC)c(OC)c(OC)c1)(c1ccccc1)N(C)C` (stereo not given), the “activity, negative = inhibition” value is -16.4%. With `CCCN1CCC[C@@H]2Cc3[nH]ncc3C[C@H]21`, the Potency result was “inactive”. The same measure, in the same setting: then `CC[C@@H](CO)NC(=O)[C@@H]1C=C2c3cccc4c3c(cn4C)C[C@H]2N(C)C1`, with “inactive”.

These data come from PubChem BioAssay (NCATS).
